Compound activity (PubChem)
aSyn UTR act: Activators via SNCA 5'UTR binding, MLPCN; alpha-synuclein 5'UTR reporter, activators screen; activity score, % (tested at 7.5 µM), hits read low; 7.1% of 300,000 active; AID 1814; in the data active = activity score below about -60%
The depositor's hits bear a star. These entries were drawn from the full list.

SMILES | aSyn UTR act
Cc1ccc(C(=O)N2C(=O)C(c3ccccc3)Oc3ccccc32)cc1 (centres undefined) | 92.8
O=C(O)/C=C/C(=O)c1ccc2c(c1)CCc1ccccc1-2 | -110.8*
O=C(Nc1ccn(Cc2ccccc2F)n1)c1ccc(COc2ccc(Br)cc2)cc1 | -68.5*
O=C(c1nn2c(C(F)(F)F)cc(-c3cccs3)nc2c1Cl)N1CCCc2ccccc21 | 77.7
CC(C)(C)c1csc(NC(=O)c2ccccc2O)n1 | -141.4*
O=[N+]([O-])c1cccc(-c2nc(-c3ccncc3)no2)c1 | -88.7*
O=C(/C=C\Nc1ccc2c(c1)OCO2)c1cccs1 | -147.3*
Cc1ccc(OCCCn2c(=O)sc3ccccc32)cc1 | -65.0*
O=C(NC(=S)Nc1ccccc1O)c1ccccc1Cl | -126.9*
CC1Oc2cc3oc4c(O)c(O)ccc4c(=O)c3c(O)c2C1(C)C (centres undefined) | -149.6*
O=C(NCCc1ccccc1)c1ccc(Cl)cc1[N+](=O)[O-] | -166.8*
O=C(Nc1ccc(-c2nc3c(ccc4ccccc43)o2)cc1)c1ccco1 | -164.8*
Cc1ccc(-c2cc3c(N=O)c4ccccc4c-3n[nH]2)cc1 | 91.7
COc1cccc(NC(=O)C(=O)NCc2ccncc2)c1 | -100.0*
O=C(NC(=S)Nc1ncc(Br)cc1Br)c1ccccc1 | -152.9*
N/C(=N\OC(=O)CCC1CCCC1)c1ccccc1 | -126.2*
CCN(CC)C(=O)C(=O)Nc1ccc(F)c(Cl)c1 | -130.9*
O=[N+]([O-])c1ccccc1N/N=C\c1ccccc1Cl | -209.1*
COc1ccc(OC)c(-c2csc(NC(=O)c3ccc(F)cc3)n2)c1 | -201.7*
CSc1nc2ccc(NC(=O)c3ccco3)cc2s1 | -133.5*
Cc1nc2c3cnn(-c4ccc(C)c(C)c4)c3ncn2n1 | -191.0*
Cc1ccc(C(=O)Nc2ccc3c(c2)OCO3)cc1S(=O)(=O)N1CCCC1 | -113.5*
O=C(COc1ccc(/C=N/NC(=O)c2ccccc2O)cc1)Nc1ccccc1 | -126.4*
Cc1cccnc1NC(=S)Nc1ccc(Cl)c(Cl)c1 | -141.7*
CCOC(=O)C1=C(Cc2ccc(C)cc2)C(=O)c2ccccc2C1=O | -65.4*
SMILES | aSyn UTR act
CCOc1ccc(/C=C/C(=O)c2ccccc2)cc1 | -178.8*
Cc1cc(C)nc(/N=C(\N)Nc2ccc(F)c([N+](=O)[O-])c2)n1 | -124.1*
COc1cccc(CNC(C)C(=O)Nc2ccc3c(c2)OCCO3)c1 (centres undefined) | -88.9*
O=C(Nc1cccc(Cl)c1)N1CCN(Cc2ccccc2)CC1 | -158.8*
N#Cc1cc2c(nc1SCc1ccncc1)CCC2 | -95.1*
CCOC(=O)c1sc(NC(=O)CNCc2ccccn2)c(C(=O)OCC)c1C | 60.3
Cc1ccc(-c2nc3cccnc3s2)cc1NC(=O)c1ccco1 | -198.0*
O=C(Cc1ccccc1[N+](=O)[O-])N1CCc2ccccc2C1 | -103.4*
CCc1nn2cc(-c3ccccc3)nc2s1 | 80.2
Cc1cccnc1NC(=O)Nc1ccccc1 | -141.0*
c1ccc(-n2nnc(-c3cccnc3)n2)cc1 | -162.1*
Cc1cc(O)ccc1N/C=C/c1onc(C)c1[N+](=O)[O-] | -109.6*
Cc1cc(C)c2sc(NC(=O)c3ccc([N+](=O)[O-])o3)nc2c1 | -110.4*
Cc1cc(C)n(-c2nc(Nc3ccccc3C(F)(F)F)nc(-n3nc(C)cc3C)n2)n1 | 61.9
Cc1nc2ccccc2c(=O)n1/N=C/c1cccs1 | -78.6*
Cn1c(NC(=O)CCC2CCCCC2)cc(=O)n(C)c1=O | -62.8*
Cc1ccccc1N/N=C1\CCCNC1=O | -100.4*
COc1ccc(/C=N/N=C(\N)c2nonc2N)cc1 | -111.0*
Cc1ccc(/C=C2\OC(=O)c3ccccc32)cc1 | -82.6*
CO/N=C/c1ccc(Oc2ccc(C)cc2)nc1 | -77.5*
CC(=O)c1c(C)[nH]c(C(=O)Nc2ccc(Cl)c(S(=O)(=O)N(C)C)c2)c1C | -174.4*
S=C(NCC1CCCO1)Nc1ccc(Cl)cc1Cl (centres undefined) | -87.4*
NC(=O)c1cc(Br)cc(C2CCCCC2)c1O | 86.8
Cc1ccc(C(=O)N/C(=C\c2ccc(-c3ccc(Br)cc3)o2)C(=O)NCCCN(C)C)cc1 | 100.0
Cc1nn(-c2nc3ccccc3s2)c(N)c1-c1ccc(Cl)cc1 | -203.4*
SMILES | aSyn UTR act
Cc1ccc(NC(=O)/C(Cl)=C\c2ccccc2)cc1 | -105.2*
Oc1ccccc1/C=N/NC(=S)NC1CC2CCC1C2 (centres undefined) | -83.0*
O=C(NCc1ccco1)c1cc2cc3ccc(Cl)cc3nc2o1 | -61.9*
c1cn2cc(CSC3CCCCC3)nc2s1 | -130.4*
COc1ccc(C(=O)Nc2ccc3c(c2)nc2n3CCSC2)cc1 | -67.2*
COc1ccc(C(=O)/C(=C\c2ccco2)N2C=CC=CC2=C(C#N)C#N)cc1 | 76.6
O=S(=O)([N-]c1nc2ccccc2nc1-[n+]1ccc(-c2ccncc2)cc1)c1ccccc1 | -105.0*
Cc1ccc(S(=O)(=O)CCSc2n[nH]c(=O)n2-c2ccc3c(c2)OCCO3)cc1 | -72.5*
O=C(N/N=C/C=C/c1ccccc1)c1cccs1 | -155.7*
COc1ccc(/C=N/Nc2nc3ccccc3[nH]2)cc1OC | -228.1*
Cc1cc(N)c(-n2cc3c(=O)n(C)c(=O)n(C)c3c2)cc1C | -133.7*
CCc1ccc(NC(=O)c2onc(C)c2Cl)cc1 | -181.9*
Cc1nc(OCC(C)C)c2sc3nc4c(cc3c2n1)COC(C)(C)C4 | -130.4*
COc1ccccc1Nc1nnc(SCC(=O)N2CCCC2)s1 | -77.0*
CCOC(=O)c1cnc2c(ccc3ccccc32)c1NCCCN(C)C | -357.5*
CNC(=O)c1sc(-c2ccc(Cl)cc2)nc1C | -187.3*
Cc1cc(C(=O)N/N=C/c2cc(N=Nc3ccccc3)ccc2O)n[nH]1 | 65.5
O=C(Nc1nnc(-c2ccco2)o1)c1ccc([N+](=O)[O-])s1 | -71.1*
Cc1cc(C(=O)CN2CC(C)OC(C)C2)c(C)n1-c1ccccc1 (centres undefined) | -104.6*
Nc1nc(-c2ccccc2)nc2sc3c(c12)CCCC3 | -138.7*
CCOC(=O)c1cnc(Nc2ccccc2)nc1C(F)(F)F | -89.2*
Cc1cc(C(=O)COC(=O)c2ccc[nH]c2=O)c(C)n1C1CC1 | -99.1*
N/C(=C\C(=O)c1cc(Cl)ccc1O)C(Cl)(Cl)Cl | -80.1*
CCc1nnc(NC(=O)/C=C/c2ccco2)s1 | -501.0*
Cc1ccsc1/C=N/NC(=O)c1c[nH]c2ccccc12 | -122.0*
SMILES | aSyn UTR act
COc1ccc(Cc2nc3ccc(C(=O)NCCSC)cc3o2)cc1 | -97.5*
C=CCn1cccc(C(=O)Nc2ccc(SC)cc2)c1=O | -155.1*
COc1cc(/C=C/[N+](=O)[O-])ccc1OC(=O)/C=C/c1ccc(F)cc1 | -71.6*
CCCCc1c(C)[nH]c2nc3ccccc3n2c1=O | -97.4*
COc1cccc2c1C(=O)c1ccc3ccccc3c1C2=O | -141.2*
C#CCSc1nnc(-c2ccc(C)cc2)o1 | -164.1*
O=C(Nc1cccc(F)c1)Nc1ccc2c(c1)CCC2 | -160.1*
CCC1CCCCN1CCCNC(=O)c1ccc2nc(N3CCC(C)CC3)sc2c1 (centres undefined) | -291.8*
COc1ccc(C(=O)/C=C/c2cccs2)c(OC(=O)c2cccc([N+](=O)[O-])c2)c1 | -366.0*
CCc1cc(CNC(=O)c2cc(COc3ccc(C)nc3)on2)on1 | -72.8*
Cc1csc2nc(NC(=O)c3ccccc3)sc(=O)c12 | -96.7*
CC(C)(C)C(=O)CSc1ncnc2c1cnn2-c1ccccc1 | -161.8*
CCCCc1ccc(NC(=O)CC(C)(C)C)cc1 | -158.8*
Cc1cc(Cl)ccc1NC(=O)C1COc2ccccc2O1 (centres undefined) | -85.5*
CC(C)C(=O)OCC(=O)Nc1ccc(N=Nc2ccccc2)cc1 | -186.4*
O=C(Nc1cccc(Cl)c1)c1ccc2c(c1)OCCO2 | -123.3*
c1ccc(-c2nc(C3CCCCC3)no2)cc1 | -203.9*
CCOC(=O)N1CCN(C(=O)c2ccc3c(c2)sc2nc(-c4ccccc4)cn23)CC1 | -108.7*
COc1ccc(/C(O)=C/c2nc3ccccc3n(-c3ccccc3)c2=O)cc1 | -84.3*
